In PubChem BioAssay (EPA / NIEHS):
Active and inactive are the calls of the source. The calls were made as follows: active = hit-call score of the fitted dose curve at least 0.9, where 1 is the maximum; inactive = score below 0.9.

Experiments:
[1] = ATG_CRE_CIS: Attagene CIS-FACTORIAL HepG2 Assay for human cAMP Responsive Element (CRE) binding protein 3 (AID 2282926); settings: HepG2 CRE cis-reporter, Attagene multiplexed mRNA; actives raise or lower the signal
Summary of the method: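 Capillary electrophoresis of 6-FAM-labelled, HpaI-digested PCR products quantified reporter transcripts. These came from HepG2 transiently transfected with cis-element reporters and exposed to test chemicals for 24 hours, with DMSO defining baseline activity.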

[2] = biological target: CCAAT/enhancer-binding protein beta (Homo sapiens) (UniProt P17676); experiment: ATG_C_EBP_CIS: Attagene CIS-FACTORIAL HepG2 Assay for human CCAAT/Enhancer Binding Protein (C/EBP) beta (AID 2282927); settings: HepG2 Attagene cis-factorial transcription factor reporter; actives raise or lower the signal
CCAAT/enhancer-binding protein beta (Homo sapiens), sequence (P17676 whole entry, looked up): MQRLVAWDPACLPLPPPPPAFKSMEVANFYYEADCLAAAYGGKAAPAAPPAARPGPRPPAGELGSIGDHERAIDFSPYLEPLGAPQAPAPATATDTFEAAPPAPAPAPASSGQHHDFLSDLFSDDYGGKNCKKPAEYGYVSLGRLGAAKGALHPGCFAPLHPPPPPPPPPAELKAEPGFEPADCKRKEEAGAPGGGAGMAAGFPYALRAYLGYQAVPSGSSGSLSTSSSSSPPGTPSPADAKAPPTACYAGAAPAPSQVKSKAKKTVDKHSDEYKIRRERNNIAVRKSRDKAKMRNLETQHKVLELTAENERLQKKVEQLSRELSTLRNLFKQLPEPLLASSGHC
Summary of the method: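 Transiently transfected HepG2 (MRTU library, endogenous TF-driven promoters); 24 h dosing; total RNA → oligo(dT) RT → PCR → 6-FAM primer extension → HpaI digest → CE; fit bidirectionally vs DMSO.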

[3] = ATG_CMV_CIS: Attagene CIS-FACTORIAL HepG2 Assay for human CMV (Internal Marker) (AID 2282928); settings: HepG2 CMV promoter reporter, transcription factor profiling; actives raise or lower the signal;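 also: endpoint acts as a background internal control marker rather than a target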
Summary of the method: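 Readout: fluorescent reporter cDNA fragments separated by capillary electrophoresis after RT-PCR and HpaI cut. Cells: HepG2 carrying transfected cis-promoter reporter constructs, dosed 24 h. Endpoint serves as background internal-marker control, fit bidirectionally versus DMSO.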

[4] = ATG_DR4_LXR_CIS: Attagene CIS-FACTORIAL HepG2 Assay for human Liver X Receptor (LXR), DR4 submotif (AID 2282929); settings: HepG2 Attagene DR4 cis-reporter, mRNA transcription; actives raise or lower the signal
Summary of the method: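 Measures endogenous transcription factor activity via a DR4-driven reporter transcript in human HepG2 cells. Compounds incubated 24 h; mRNA quantified by RT-PCR and capillary electrophoresis, analysed as gain or loss of signal versus DMSO.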

[5] = biological target: Aryl hydrocarbon receptor (Homo sapiens) (UniProt P35869); experiment: ATG_Ahr_CIS: Attagene CIS-FACTORIAL HepG2 Assay for human Aryl Hydrocarbon Receptor (Ahr) (AID 2282930); settings: HepG2 AhR cis-factorial reporter transcription; actives raise or lower the signal
Aryl hydrocarbon receptor (Homo sapiens), sequence (P35869 whole entry, looked up): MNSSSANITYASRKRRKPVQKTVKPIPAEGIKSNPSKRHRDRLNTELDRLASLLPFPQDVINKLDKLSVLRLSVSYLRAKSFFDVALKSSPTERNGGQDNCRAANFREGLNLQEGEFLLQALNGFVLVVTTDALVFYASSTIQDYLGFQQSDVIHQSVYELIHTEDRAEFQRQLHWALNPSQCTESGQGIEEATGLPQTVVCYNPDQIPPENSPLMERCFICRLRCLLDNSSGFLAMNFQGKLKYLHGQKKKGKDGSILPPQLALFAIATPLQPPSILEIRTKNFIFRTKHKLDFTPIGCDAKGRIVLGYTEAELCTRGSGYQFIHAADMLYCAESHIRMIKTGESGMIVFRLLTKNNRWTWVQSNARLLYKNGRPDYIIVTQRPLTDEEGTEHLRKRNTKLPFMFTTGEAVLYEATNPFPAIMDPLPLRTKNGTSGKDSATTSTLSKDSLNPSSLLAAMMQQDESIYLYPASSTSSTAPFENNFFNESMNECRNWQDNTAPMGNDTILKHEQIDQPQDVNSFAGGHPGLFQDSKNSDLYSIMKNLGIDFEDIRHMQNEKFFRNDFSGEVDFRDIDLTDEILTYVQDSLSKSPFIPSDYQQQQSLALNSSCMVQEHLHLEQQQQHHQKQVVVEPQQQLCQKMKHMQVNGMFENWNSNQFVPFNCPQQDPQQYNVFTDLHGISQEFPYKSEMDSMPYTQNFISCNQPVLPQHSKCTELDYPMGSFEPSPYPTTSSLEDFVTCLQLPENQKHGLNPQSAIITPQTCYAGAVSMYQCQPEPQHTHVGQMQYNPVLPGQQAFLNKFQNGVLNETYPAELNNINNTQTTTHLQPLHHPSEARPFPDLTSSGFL
Summary of the method: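 Read-out: reporter mRNA quantified by RT-PCR with fluorescent primer extension and capillary electrophoresis. Human HepG2 liver cells carried transfected cis-promoter reporter units and were exposed to chemical for 24 h; gain or loss fitted relative to DMSO.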

[6] = ATG_AP_1_CIS: Attagene CIS-FACTORIAL HepG2 Assay for human Activator Protein 1 (AP-1) (AID 2282931); settings: HepG2 Attagene cis-factorial AP-1 reporter mRNA; actives raise or lower the signal
Summary of the method: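 Bidirectional concentration-response fitting against DMSO controls. Underlying signal: reporter mRNA from cis-promoter constructs in transiently transfected HepG2, measured after 24 h by RT-PCR and capillary electrophoresis.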

[7] = ATG_AP_2_CIS: Attagene CIS-FACTORIAL HepG2 Assay for human Activator Protein 2 (AP-2) (AID 2282932); settings: HepG2 AP-2 cis-reporter, Attagene transcription factor profiling; actives raise or lower the signal
Summary of the method: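 Liver-derived HepG2 line, cis-reporter system measuring endogenous factors; 24 h dosing; reporter mRNA detected by fluorescent RT-PCR and capillary electrophoresis.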

[8] = ATG_BRE_CIS: Attagene CIS-FACTORIAL HepG2 Assay for human Bone Morphogenetic Protein (BMP) Response Element (BRE) (AID 2282933); settings: HepG2 BMP response element reporter, Attagene transcription factor profiling; actives raise or lower the signal
Summary of the method: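 HepG2 cells transiently transfected with multiplexed cis-element reporter units were dosed with chemical for 24 h. Reporter mRNA was measured by RT-PCR with fluorescent labelling, HpaI digestion and capillary electrophoresis; bidirectional fitting relative to DMSO.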

[9] = biological target: Transcription factor E2F1 (Homo sapiens) (UniProt Q01094); experiment: ATG_E2F_CIS: Attagene CIS-FACTORIAL HepG2 Assay for human E2F Transcription Factor 1 (AID 2282935); settings: HepG2 Attagene cis-reporter, E2F reporter RNA transcripts; actives raise or lower the signal
Transcription factor E2F1 (Homo sapiens), sequence (Q01094 whole entry, looked up): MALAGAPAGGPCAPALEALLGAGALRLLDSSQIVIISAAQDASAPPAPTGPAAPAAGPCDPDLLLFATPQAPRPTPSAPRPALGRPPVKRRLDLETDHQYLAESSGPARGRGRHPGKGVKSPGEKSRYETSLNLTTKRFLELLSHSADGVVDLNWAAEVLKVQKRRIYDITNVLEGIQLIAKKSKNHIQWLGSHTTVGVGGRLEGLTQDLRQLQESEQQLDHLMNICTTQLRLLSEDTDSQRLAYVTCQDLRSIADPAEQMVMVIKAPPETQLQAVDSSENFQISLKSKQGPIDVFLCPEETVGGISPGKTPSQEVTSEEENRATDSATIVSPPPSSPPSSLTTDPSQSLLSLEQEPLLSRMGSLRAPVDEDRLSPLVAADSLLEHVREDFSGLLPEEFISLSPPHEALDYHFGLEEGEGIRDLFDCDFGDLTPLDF
Summary of the method: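 Liver-derived HepG2 cells expressing transfected promoter-driven reporter units received test chemical for 24 hours. Signal gains or losses were fitted bidirectionally against DMSO.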

[10] = biological target: Retinoic acid receptor alpha (Homo sapiens) (UniProt P10276); experiment: ATG_DR5_RAR_CIS: Attagene CIS-FACTORIAL HepG2 Assay for human Retinoic Acid Receptor Alpha (RARE), DR5 submotif (AID 2282934); settings: HepG2 Attagene cis-factorial RARE DR5 reporter, mRNA; actives raise or lower the signal
Retinoic acid receptor alpha (Homo sapiens), sequence (P10276 whole entry, looked up): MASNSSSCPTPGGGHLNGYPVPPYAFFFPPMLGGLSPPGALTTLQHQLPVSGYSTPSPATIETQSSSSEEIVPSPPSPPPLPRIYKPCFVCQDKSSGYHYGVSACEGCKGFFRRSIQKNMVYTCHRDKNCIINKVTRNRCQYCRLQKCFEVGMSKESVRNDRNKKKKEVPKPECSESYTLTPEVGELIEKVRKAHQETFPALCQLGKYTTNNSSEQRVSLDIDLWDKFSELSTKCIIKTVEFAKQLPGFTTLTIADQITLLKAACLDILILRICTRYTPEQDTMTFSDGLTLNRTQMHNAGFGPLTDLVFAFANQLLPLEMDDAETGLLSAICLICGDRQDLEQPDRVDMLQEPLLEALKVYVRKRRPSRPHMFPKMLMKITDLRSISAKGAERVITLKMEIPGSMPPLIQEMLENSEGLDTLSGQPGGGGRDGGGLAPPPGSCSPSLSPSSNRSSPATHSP
Summary of the method: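 Read-out: DR5-driven reporter transcript measured by RT-PCR, 6-FAM primer extension, HpaI digest and capillary electrophoresis. Human HepG2 liver cells carry transiently transfected cis-element reporter constructs; dosing lasts 24 h. Gain or loss of signal fitted against DMSO baseline.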

| Compound | outcome [1] | outcome [2] | outcome [3] | AC50 [4] | outcome [5] | outcome [6] | outcome [7] | outcome [8] | outcome [9] | AC50 [1] | AC50 [3] | AC50 [6] | outcome [10] | AC50 [9] | outcome [4] | AC50 [5] | AC50 [8] |
| --- | --- | --- | --- | --- | --- | --- | --- | --- | --- | --- | --- | --- | --- | --- | --- | --- | --- |
| O=C1OC[C@H](Cc2cccc(O)c2)[C@H]1Cc1cccc(O)c1 | inactive | inactive | inactive | 13.9 µM (active) | inactive | inactive | inactive | inactive | inactive | – | – | – | – | – | – | – | – |
| CCCOC(=O)c1c(Cl)c(Cl)c(Cl)c(Cl)c1C(=O)OCCC | – | inactive | – | 27 µM (active) | inactive | – | inactive | inactive | – | 171 µM (active) | 73.6 µM (active) | 178 µM (active) | inactive | 59.9 µM (active) | – | – | – |
| O=C(Nc1ccc([N+](=O)[O-])cc1)Nc1ccc([N+](=O)[O-])cc1 (tested in a mixture with another compound) | inactive | inactive | inactive | – | – | inactive | inactive | inactive | inactive | – | – | – | inactive | – | inactive | 35.1 µM (active) | – |
| CC1CC(O)CC(C)(C)C1 (centres undefined) | inactive | inactive | inactive | – | inactive | inactive | inactive | inactive | inactive | – | – | – | inactive | – | inactive | – | – |
| Cc1c(C2(c3cc(Br)c(O)c(Br)c3C)OS(=O)(=O)c3ccccc32)cc(Br)c(O)c1Br | inactive | inactive | inactive | – | – | inactive | inactive | inactive | inactive | – | – | – | inactive | – | inactive | 32.5 µM (active) | – |
| C=CC(=C)CCCC(C)(C)OC(C)=O | inactive | inactive | inactive | – | inactive | inactive | inactive | inactive | inactive | – | – | – | inactive | – | inactive | – | – |
| Cc1occc(=O)c1OC(=O)C(C)C | inactive | inactive | inactive | – | inactive | inactive | inactive | inactive | inactive | – | – | – | inactive | – | inactive | – | – |
| CN(C)c1cccc(O)c1 | inactive | inactive | inactive | – | – | inactive | inactive | inactive | inactive | – | – | – | – | – | inactive | 7.57 µM (active) | – |
| O=Cc1ccccc1S(=O)(=O)O | inactive | inactive | inactive | – | inactive | inactive | inactive | inactive | inactive | – | – | – | inactive | – | inactive | – | – |
| CC1CCC(C(C)C)C(O)C1 (centres undefined) | inactive | inactive | inactive | – | inactive | inactive | inactive | inactive | inactive | – | – | – | inactive | – | inactive | – | – |
| O=C1OC(=O)c2c(Cl)c(Cl)c(Cl)c(Cl)c21 | inactive | inactive | inactive | – | – | inactive | inactive | inactive | inactive | – | – | – | inactive | – | inactive | 36.2 µM (active) | – |
| CCCCCc1ccco1 | inactive | inactive | inactive | 101 µM (active) | inactive | – | inactive | inactive | inactive | – | – | 90.9 µM (active) | inactive | – | – | – | – |
| CC(C)(C)CC(C)(C)c1ccc(OCCOCC[N+](C)(C)Cc2ccccc2)cc1 | inactive | inactive | – | 8.35 µM (active) | inactive | – | inactive | inactive | inactive | – | 14.8 µM (active) | 8.35 µM (active) | inactive | – | – | – | – |
| O=C1c2ccccc2C(=O)c2c(O)ccc(O)c21 | inactive | inactive | – | – | – | inactive | inactive | inactive | inactive | – | 3.02 µM (active) | – | inactive | – | inactive | 0.296 µM (active) | – |
| C#CC(C)(O)CC(C)C (centres undefined) | inactive | inactive | inactive | – | inactive | inactive | inactive | inactive | inactive | – | – | – | – | – | inactive | – | – |
| CCCOCCO | inactive | inactive | inactive | – | inactive | inactive | inactive | inactive | inactive | – | – | – | – | – | inactive | – | – |
| Nc1ccc2cc(S(=O)(=O)O)cc(O)c2c1N=Nc1ccccc1C(F)(F)F | inactive | inactive | inactive | – | – | inactive | inactive | inactive | inactive | – | – | – | inactive | – | inactive | 12.6 µM (active) | – |
| CN(C)C(=O)Nc1ccc(Oc2ccc(Cl)cc2)cc1 | inactive | inactive | – | 72 µM (active) | inactive | – | inactive | – | inactive | – | 71.9 µM (active) | 100 µM (active) | inactive | – | – | – | 113 µM (active) |
| O=C1CCCC=CCCCCCCCCCC1 | inactive | inactive | – | 33.4 µM (active) | inactive | – | inactive | inactive | inactive | – | 44.1 µM (active) | 50.3 µM (active) | – | – | – | – | – |
| c1ccc2[nH]cnc2c1 | inactive | inactive | inactive | – | inactive | inactive | inactive | inactive | inactive | – | – | – | inactive | – | inactive | – | – |
| CCOc1ccc(NC(=O)CC(C)=O)cc1 | inactive | inactive | inactive | – | inactive | inactive | inactive | inactive | inactive | – | – | – | inactive | – | inactive | – | – |
| C=C(C)C1CC=C(C)C(=O)C1 (centres undefined) | inactive | inactive | inactive | – | inactive | inactive | inactive | inactive | inactive | – | – | – | – | – | inactive | – | – |
